Source: PubChem BioAssay AID623926 (Vanderbilt Specialized Chemistry Center, 2012)
Active and inactive are the calls of the source.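 Rule for the calls: active = compound whose M3 calcium response shifts with concentration, judged dose-dependent by the depositor; inactive = the rest, no dose-dependent response.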

target: Muscarinic acetylcholine receptor M3 (Homo sapiens) (UniProt P20309); assay: potentiation of ACh response at hM3 – CHO cells, calcium flux, selectivity assay for M4 PAM optimization, SAR follow-up (AID 623926); settings: Fluo-4 calcium flux; outcome: ACh EC20; ACh EC20, at 30 µM (top of the series)

outcome, inactive:
Cc1nc2sc(C(=O)NCc3ccc4c(c3)OCO4)c(N)c2c(C)c1Cl, Cc1nc2sc(C(=O)NCCc3ccncc3)c(N)c2c(C)c1Cl, Cc1nc2sc(C(=O)NC3CC3)c(N)c2c(C)c1Cl, Cc1nc2sc(C(=O)NCc3nccs3)c(N)c2c(C)c1Cl, Cc1nc2sc(C(=O)NCc3cccnc3)c(N)c2c(C)c1Cl, Cc1nc2sc(C(=O)NCc3ccccc3)c(N)c2c(C)c1Cl, Cc1nc2sc(C(=O)NCc3cccc(F)c3F)c(N)c2c(C)c1Cl, Cc1nc2sc(C(=O)NCc3ccncc3)c(N)c2c(C)c1Cl, COc1ccc(C)c2sc(NC(=O)c3ccncc3)nc12, Cc1nc2sc(C(=O)NCc3ccncn3)c(N)c2c(C)c1Cl
